# Screen size: about 350,000 compounds; about 31,000 (8.9%) were called active. Another 15% or so got no clear call; they are omitted. The full list was thinned out, with actives kept by preference. A number with no mark means an inactive call. Calls follow the shape of the dose curve; as a rule, active = well fitted inhibition curve with a large enough effect; inconclusive = small, poorly fitted or top-dose-only effect; inactive = no such curve, though single readings can be large or run the other way.
# Target: Histone-lysine N-methyltransferase EHMT2 (Homo sapiens) (UniProt Q96KQ7)
# Experiment: qHTS Assay for Inhibitors of Histone Lysine Methyltransferase G9a; also: nearly all actives have a fitted effect of over 75% in size
# Conditions: G9a H3K9 monomethylation, AlphaScreen, 2 h; series mostly up to 59 µM; activity, negative = inhibition: at the top concentration
# Outline: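 Methyltransferase reactions run at room temperature for 2 h (20 nM enzyme, 500 nM biotin-H3K9 peptide, 20 uM SAM) after a 15 min compound preincubation; product detected by AlphaScreen beads and anti-H3K9me1 antibody.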
# % is scaled to controls: 0 for no effect and ±100 for the full control effect; potency is read from the fitted curve at half-maximal effect.
# Chain of Histone-lysine N-methyltransferase EHMT2 (Homo sapiens) (Q96KQ7 913-1193 limits assumed): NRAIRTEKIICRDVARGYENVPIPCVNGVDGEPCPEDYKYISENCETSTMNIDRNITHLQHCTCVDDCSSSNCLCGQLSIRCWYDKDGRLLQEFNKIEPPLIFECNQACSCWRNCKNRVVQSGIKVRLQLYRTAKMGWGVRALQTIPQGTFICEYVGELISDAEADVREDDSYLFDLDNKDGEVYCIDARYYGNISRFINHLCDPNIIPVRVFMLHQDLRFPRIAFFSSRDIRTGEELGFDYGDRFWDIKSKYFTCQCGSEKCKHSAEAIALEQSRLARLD
SMILES,"activity, negative = inhibition",Potency
CCOc1ccc(-c2n[nH]c3c2C(c2ccccc2OC)N(c2ccc(Br)cc2)C3=O)cc1 (configuration not stated),3.64%,–
C=CCNC(=O)COc1coc(CN2CCN(Cc3ccccc3)CC2)cc1=O,18.3% [at 0.501 µM],–
COC(=O)c1c(NC(=O)CCCOc2ccccc2)sc2c1CCC(C)C2 (configuration not stated),45%,–
NNc1nnc(NN)c2ccccc12,–,25.1 µM (active)
C#CCOCCOCCOCCNc1nc(N2CCN(C(=O)Cn3cc(CCCCN)nn3)CC2)nc(N2CCN(C(=O)[C@H](CCCCN)n3cc(CCC(=O)O)nn3)CC2)n1,5.8% [at 2.33 µM],–
COc1ccc(Nc2cc(C(=O)NCCCN(C)c3ccccc3)c3ccccc3n2)c(OC)c1,–,7.94 µM (active)
CCOC(=O)c1c(NC(=O)/C=C/c2ccco2)sc(C)c1C,–,44.7 µM (active)
Cc1ccc(N2C(=O)C3C4C=CC(CC4)C3C2=O)cc1Br (configuration not stated),-6.84% [at 0.501 µM],–
CC1(C)O[C@@H]2CC3C4C[C@H](F)C5=CC(=O)C=CC5(C)C4C(O)CC3(C)[C@]2(C(=O)CO)O1 (some centres not stated),-17.2%,–
O=C(Nc1cc(-c2nc3ccccc3o2)ccc1Cl)c1cc([N+](=O)[O-])ccc1N1CCOCC1,-4.37%,–
Cc1cc(C)cc(NC(=O)CCS(=O)(=O)c2cc3c4c(c2)CCN4C(=O)CC3)c1,-41.9%,–
Cc1ccc(S(=O)(=O)N2CCCc3cc(NS(=O)(=O)c4cc(C)ccc4C)ccc32)cc1,-41.9%,–
CC(C)OC(=O)c1ccc(COc2ccc3ccc(=O)oc3c2)o1,14.1% [at 102 µM],–
c1ccc2c(c1)CCc1snnc1-2,-5.46% [at 0.501 µM],–
CCCCC(CC(C)O)c1n[nH]c(=S)n1-c1ccccc1 (configuration not stated),–,5.01 µM (active)
CCOc1ccccc1NC(=O)Cn1c(=O)n(-c2cccc(C)c2)c(=O)c2c1c1cc(OC)ccc1n2C,3.71%,–
N/C(=N\OC(=O)/C=C/c1ccccc1)c1ccc(Br)cc1,23.4% [at 102 µM],–
CC1CCCC(C)N1C(=O)COC(=O)COc1ccccc1C#N (configuration not stated),15.3%,–
COc1ccc(OC)c2sc(N3CCN(C(=O)C4COc5ccccc5O4)CC3)nc12 (configuration not stated),-41.3%,–
CC1CCCN(CCOCCOc2ccccc2-c2ccccc2)C1 (configuration not stated),–,10 µM (active)
COc1ccc(C[C@H](C(=O)O)N2C(=O)c3ccc(C(=O)O)cc3C2=O)cc1,8.45% [at 12.7 µM],–
COc1ccc(N2CCN(c3ccc([N+](=O)[O-])nc3)CC2)cc1,-35.1% [at 102 µM],–
CCC(c1nnnn1Cc1ccccc1)N(Cc1cc2cc(OC)ccc2[nH]c1=O)CC1CCCO1 (configuration not stated),-31.1% [at 12.7 µM],–

SMILES,"activity, negative = inhibition",Potency
Cc1ccccc1CNC(=O)CSc1nnc(C)c2c(C)n(-c3ccccc3)nc12,-26.6%,–
COc1cc(OC)c(NC(=O)Cc2ccc(-n3c(C)nc4cccnc43)cc2)cc1Cl,-25.8%,–
Cc1ccc(Nc2ccc3cc(S(=O)(=O)N4CCCCC4)ccc3n2)cc1F,1.39%,–
Cc1c(Cl)cccc1NC(=O)C1CCCN(C(=O)c2cnn(-c3ccccc3)c2-n2cccc2)C1 (configuration not stated),-2.57%,–
COc1ccc(-n2nc(C(=O)NCC(=O)N3CCN(c4ccccc4OC)CC3)c3ccccc3c2=O)c(OC)c1,-74.2% [at 102 µM],–
OCC[C@H]1C[C@H](O)[C@@H](O)[C@]2(CCc3ccccc3O2)O1,7.67% [at 2.33 µM],–
Cn1c(=O)[nH]c(=O)c2c1nc(Br)n2CCCCSc1nc2ccccc2o1,-18.1%,–
O=C(CNC(=O)COc1ccccc1)NCCc1ccccn1,13.5%,–
O=C1C(Cl)=C(N2CCOCC2)C(=O)N1c1ccccc1,3.23% [at 2.33 µM],–
O=C(c1ccccc1)c1cc(-c2ccccn2)c(N2CCOCC2)s1,-7.68% [at 102 µM],–
COc1ccc(S(=O)(=O)N2CCCCC2)cc1NC(=O)COc1ccccc1,-9.48% [at 2.33 µM],–
CCOC(=O)CSc1ccccn1,–,39.8 µM (active)
CCCCCC(=O)NC(=S)NNC(=O)c1ccc([N+](=O)[O-])cc1,–,8.91 µM (active)
O=c1c2ccccc2nnn1CSc1nc2sc3c(c2c(=O)n1CC1CCCO1)CCC3 (configuration not stated),8.89%,–
COc1ccc(-n2nc(C(=O)NCC(=O)N3CCCCCC3)c3ccccc3c2=O)cc1Cl,-1.41% [at 102 µM],–
COc1ccc(Cl)cc1NC(=O)CN(C)C(=O)CNC(=O)C12CC3CC(CC(C3)C1)C2,7.61% [at 12.7 µM],–
CCNC(=O)N1c2ccccc2Sc2ccccc21,34.9% [at 102 µM],–
CC(C)NC(=S)N1CCN(S(C)(=O)=O)CC1,11.9%,–
CCOc1cc(/C=C2/C(=N)N3OC(C)=CC3=NC2=O)ccc1OC,-30.7% [at 102 µM],–
CCOc1ncccc1C(=O)Nc1ccc(S(=O)(=O)Nc2nc(C)cc(C)n2)cc1,108% [at 12.7 µM],–
COc1cc(OC)cc(C(=O)NCC(=O)N2CCCCCCC2)c1,12.1% [at 12.7 µM],–
Cc1ccc(C)c(N2CCN(C(=O)CN3C(=O)COc4ccc(S(=O)(=O)N5CCCCCC5)cc43)CC2)c1,1.44%,–
CCN(CC)S(=O)(=O)c1ccc(N2CCN(C)CC2)c(NC(=O)Nc2ccccc2F)c1,–,39.8 µM (active)

SMILES,"activity, negative = inhibition",Potency
CN(C)CCCn1c(-c2ccc(Cl)cc2)csc1=Nc1ccccc1,–,12.6 µM (active)
CCCn1c(C)cc(/C=C(\C#N)C(=O)OCC(=O)N(C)c2c(N)n(Cc3ccccc3)c(=O)[nH]c2=O)c1C,-50.7% [at 102 µM],–
COc1ccc(C(=O)Nc2ccc(C3(C#N)CCCC3)cc2)cc1OC,5.57% [at 0.501 µM],–
CCc1cccc(NC(=O)Cn2nc(CC)n3c(cc4cc(C)ccc43)c2=O)c1,10.2%,–
CCOC(=O)C1CCN(c2nc3c(S(=O)(=O)c4ccc(CC)cc4)nnn3c3ccc(Cl)cc23)CC1,28.2%,–
CCOc1cc(/C=C2\SC(N3CCCC(C)C3)=NC2=O)ccc1O (configuration not stated),8.33% [at 102 µM],–
CCN(CC)C(=O)CSc1nc2ccsc2c(=O)n1Cc1ccccc1Cl,-7.47%,–
COc1cccc(/C=C2\Sc3ccc(C(=O)NCC4CCCO4)cc3N(C)C2=O)c1 (configuration not stated),5.24% [at 102 µM],–
Cc1ccc(C)c(N2CCN(C(=O)CCCCCn3c(=S)[nH]c4ccc(N5CCOCC5)cc4c3=O)CC2)c1,65.5%,–
COc1ccc2[nH]c(=O)c(-c3noc(-c4ccc(F)cc4)n3)cc2c1,-36.9% [at 12.7 µM],–
Cc1ccc(OCC(=O)NCCCNC(=O)c2ccco2)cc1C,21% [at 102 µM],–
CCCCNC(=O)CCn1c(=S)[nH]c2cc3c(cc2c1=O)OCO3,5.03% [at 0.0925 µM],–
CCOC(=O)c1c(NC(C)=O)c2c3c(sc2n1Cc1c(C)cc(C)cc1C)CCCC3,-2.13%,–
CN1CCN(S(=O)(=O)c2cccc(C(=O)O)c2)CC1,-49.6% [at 102 µM],–
CCCCn1c(N)c(N(CC)C(=O)c2ccc(N(C)S(=O)(=O)c3ccc(C)cc3)cc2)c(=O)[nH]c1=O,8.91% [at 12.7 µM],–
Cc1cccc(C)c1NC(=O)CNC(=O)C1CCCC1,26.8% [at 12.7 µM],–
CN(C(=O)COC(=O)c1cc(-c2ccco2)nc2ccccc12)C1CCS(=O)(=O)C1 (configuration not stated),–,2.51 µM (active)
CC(=O)c1c(C)n(-c2ccc(N(C)C)cc2)c2ccc(OCC(N)=O)cc12,–,50.1 µM (active)
COCCNCCOCCOc1cccc(OC)c1,-4.05% [at 102 µM],–
COc1cccc2c1cc1c(=O)n(CC(=O)N3CCN(c4ccccc4)CC3)nc(C)n12,1.68%,–
Cc1cccc(-c2nc(Nc3ccc(O)cc3)c3ccccc3n2)c1,9.03% [at 12.7 µM],–
O=S(=O)(Nc1cc(Cl)ccc1N1CCOCC1)c1ccccc1Cl,13.1% [at 2.33 µM],–
O=S(=O)(c1ccc(Br)c2ccccc12)N1CCOCC1,24.5% [at 0.501 µM],–

SMILES,"activity, negative = inhibition",Potency
CCOC(=O)c1c(N)n(-c2cccc(C)c2C)c2nc3ccccc3nc12,2.49%,–
COc1ccccc1-n1c(SCC(=O)O)nc2sc3c(c2c1=O)CCC3,0.797% [at 102 µM],–
Cc1cc2nc(NC(=O)c3ccc(S(=O)(=O)N4CCOCC4)cc3)sc2cc1C,-1.89%,–
c1cncc(-c2nc(N3CCNCC3)c3ccccc3n2)c1,8.14% [at 0.501 µM],–
O=C(CCSCc1cccc(F)c1)NCc1ccccc1,-6.15%,–
COc1ccc(CC(NC(C)=O)C(=O)NC2CCN(C(=O)c3ccc(Cl)cc3)CC2)cc1 (configuration not stated),-11.3% [at 102 µM],–
COC(=O)c1ccc(CSc2ccc(S(=O)(=O)N3CCCCC3)cn2)cc1,-3.87% [at 12.7 µM],–
O=C1Nc2ccc(Br)cc2/C1=N/N=C/C1=C(N2CCOCC2)C(=C\c2ccccc2)/CC1,–,12.6 µM (active)
COc1cc(OC)c(C(=O)Nc2ccccc2-c2ccccc2)cc1OC,-48.3% [at 102 µM],–
CN(C(=O)COc1ncnc2c1cnn2-c1ccccc1)C1CCCCC1,25.1% [at 0.0925 µM],–
O=C(O)c1ccccc1C(=O)NC1=NN(c2ccccc2)CC1,–,39.8 µM (active)
Cc1ccc(CN2CCC(CNC(=O)c3cnn(-c4ccc(C)cc4)c3C3CCN(C(=O)OC(C)(C)C)CC3)CC2)cc1,-16.3%,–
Cc1ccc(NC(=O)CSc2nc3c([nH]c4ccccc43)c(=O)n2-c2ccccc2)cc1Cl,0.779%,–
CSc1nn(Cc2cccc(C)c2)c(N)c1S(=O)(=O)c1ccccc1,-1.54%,–
CCOC(CNC(=O)C(=O)NCC(c1ccco1)N1CCN(c2ccc(OC)cc2)CC1)OCC (configuration not stated),–,79.4 µM (active)
CCCCSc1nc2ccccc2[nH]1,15.5% [at 102 µM],–
Cc1cc(=O)n(C)c(=O)n1CCCNc1ccccc1,–,15.8 µM (active)
COc1ccc(NC(=O)C(=O)NCc2ccco2)cc1,13%,–
Cc1ccc(CSCC(N)C(=O)O)cc1 (configuration not stated),–,15.8 µM (active)
COc1cc(CNCCSc2nnnn2C)ccc1OCc1ccc(Cl)cc1Cl,-31.5%,–
Cc1nc(C)c(C(=O)Nc2ccc(C)c(F)c2)o1,20.5% [at 12.7 µM],–
CCN(Cc1ccccc1)S(=O)(=O)c1ccc2c(c1)CCCN2C(C)=O,28.4%,–
O=C(Nc1cccnc1)c1cc(Cl)ccc1Cl,5.34% [at 102 µM],–
